Measurements from PubChem BioAssay AID743279 (National Center for Advancing Translational Sciences (NCATS), 2014).
In all, about 360,000 compounds went through this assay and about 17,000 (4.7%) were called active. Not shown: some 5% with an inconclusive outcome. No stated cut-off is given here; in the data, active means activity change below about -50%; inconclusive means mostly about -30% to -49%; inactive means weaker than that. What follows is part of a selection rich in actives, with near analogues and random picks from the rest.

Assay: qHTS for Inhibitors of Inflammasome Signaling: IL-1-beta AlphaLISA Primary Screen
Settings: THP-1 LPS/ATP IL-1B secretion, 16 h; at 57.5 µM, hits give low values
How it was run: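 THP-1 cells pretreated 1 hr with compounds (up to 57.5 uM final), then stimulated with LPS (250 ng/mL final) plus ATP (1.25 mM final); secreted IL-1B measured by AlphaLISA after 16 hr, decreased signal indicating inhibition.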
On the % scale 0 is the no-effect control and ±100 the full control effect.

SMILES	activity change
CC(=O)Nc1cncc(-c2ccccc2CO)n1	5.55% (inactive)
COc1ccc(S(=O)(=O)NC(C)C)cc1C(=O)NC1CCCCC1	2.99% (inactive)
O=C(Nc1ccc(Cl)cc1)C1Cc2c(-c3ccc4c(c3)OCO4)ccnc2O1 (stereo not given)	-19.5% (inactive)
CCCCC[C@@H]1C=C(C(=O)OCC)[C@H](c2ccccc2)N1S(=O)(=O)c1ccc(C)cc1	37.3% (inactive)
CCOC(=O)[C@H]1[C@H]2COc3ccc(Br)cc3[C@@H]2N2C(=O)CN(C)C(=O)[C@@]12C	19.3% (inactive)
CCN1CCC2(CC1)N=C(c1ccc(F)cc1)C(=S)N2C(=O)c1ccc(C)cc1	-115% (active)
CC1(C(=O)Nc2cccc3c2CCCC3)CCN1C(=O)CCc1ccc(Cl)cc1Cl (stereo not given)	-9.96% (inactive)
CCOc1cc(/C=N/NC(=O)c2c(C)nc3ccc(Cl)cn23)ccc1O	11.7% (inactive)
Cc1cccc(N(C)C(=O)c2cc3c(=O)[nH]c4ccc(C)cc4c3s2)c1	3.44% (inactive)
CNS(=O)(=O)c1cnccc1N1CCN(c2cccc(C)c2)CC1	-2.21% (inactive)
Cc1cccc(NC(=S)Nc2ccc3cn[nH]c3c2)c1	-16.5% (inactive)
CN(C)c1nc(=Nc2cccc(Cl)c2)ss1	-9.51% (inactive)
CNc1nc(=O)n(C2CCCO2)cc1C (stereo not given)	-1.08% (inactive)
CCN(CC)CCN(C(=O)c1cccc([N+](=O)[O-])c1)c1nc2ccc(OC)cc2s1	-20.4% (inactive)
Cc1ccc(-c2csc(NC(=O)C3=COCCO3)n2)cc1C	-88.1% (active)
COc1ccc(-c2csc(Cc3nc(O)cs3)n2)cc1	-95.7% (active)
O=C(OCc1cn([C@H]2C[C@H](c3ccccc3)N(C(=O)c3cccs3)C[C@@H]2O)nn1)c1ccccc1	9.57% (inactive)
CC(C)(C)n1nnnc1C(c1ccc2ncccc2c1)N1CCSCC1 (stereo not given)	-23.4% (inactive)
C[C@@H]1CN([C@@H](C)CO)C(=O)c2cccc(NS(=O)(=O)c3ccc(F)cc3)c2O[C@H]1CN(C)C(=O)NC1CCCCC1	2.27% (inactive)
Cc1ccccc1Cn1c(C)c(C(=O)NCc2cccc(C(F)(F)F)c2)sc1=O	-29.1% (inactive)
C=CCc1ccccc1OCC(O)CN1CCN(CCO)CC1 (stereo not given)	9.73% (inactive)
Cc1ccccc1NC(=O)Cc1nc(COC(=O)CNC(=O)c2ccc(Cl)cc2Cl)cs1	11% (inactive)

SMILES	activity change
CC(C)C[C@H]1CN([C@@H](CC(C)C)CN2CCC[C@@H]2CN2C(=O)C(=O)NC[C@@H]2Cc2ccccc2)C(=O)C(=O)N1CCc1ccccc1	-63.4% (active)
CCOC(=O)c1nnn(CC(=O)Nc2cccc(F)c2)c1C(=O)OCC	-64.5% (active)
O=C(COc1ccccc1Cl)Nn1cnnc1	26.3% (inactive)
Cc1ccccc1-c1ccc2c(c1)O[C@@H](CN(C)Cc1ccc(C(=O)O)cc1)[C@@H](C)CN([C@H](C)CO)S2(=O)=O	20.6% (inactive)
CN1C(=O)/C(=C/c2ccco2)SC1=Nc1cccc(C(=O)O)c1	18.8% (inactive)
C=CCOc1ccc(/C=C2/C(=O)ON=C2C)cc1OCC	-98.7% (active)
COc1ccc(OCCNS(=O)(=O)Cc2ccccc2)cc1	5.88% (inactive)
C=CCC[C@@H](Cc1ccc(F)cc1)C(=O)OC[C@@H](C)NC(=O)[C@H](CC=C)CC(=O)N(CCO)Cc1ccccc1	-24.1% (inactive)
CN(C)CCN(C(=O)CN1C(=O)c2ccccc2C1=O)c1nc2cc3c(cc2s1)OCCO3	10% (inactive)
O=C(CCN1CCCCC1)N=Nc1c(O)[nH]c2ccccc12	-74.6% (active)
Cc1ccc(O)c(CNc2nc3ccccc3[nH]2)c1	-5.71% (inactive)
COc1cc(Br)cc(/C=N/c2ncn[nH]2)c1O	-55.5% (active)
COc1ccccc1/C=N\Nc1cc(C)nc(-n2nc(C)cc2C)n1	-99% (active)
CC1CCN(C2=NC(=O)/C(=C/c3ccc(O)cc3)S2)CC1	-16.5% (inactive)
C[C@H]1Cn2cnc(C(=O)N[C@H](C)c3ccccc3)c2C(=O)N1	56.9% (inactive)
CC(=O)c1nn(-c2ccccc2)c(=Nc2ccccc2)cc1C	-11% (inactive)
Cc1c(NS(=O)(=O)c2ccc(NC3CCCC3)c([N+](=O)[O-])c2)c(=O)n(-c2ccccc2)n1C	-9.94% (inactive)
CN(Cc1ccccc1)CC(O)COc1ccc(CNCc2cc3ccccc3s2)cc1 (stereo not given)	-52.3% (active)
Clc1c(OCCCn2ccnc2)ccc2ccccc12	-77% (active)
CC(C)(C)N1C(=O)[C@H]2[C@@H](c3ccc(Br)cc3)N3C(=O)N(c4cccc(Cl)c4)C(=O)[C@@]3(C)[C@H]2C1=O	-24.5% (inactive)
Cc1ccc([C@H]2C[C@H](O)[C@@H](n3cc(COC(=O)c4ccccc4)nn3)CN2C(=O)C2CCCCC2)cc1	-14.7% (inactive)
COc1ccc(C(=O)/C=C/Nc2ccccn2)cc1	-1.59% (inactive)

SMILES	activity change
COc1ccc(C(=O)COC(=O)CN2C(=O)C3CC=CCC3C2=O)c(OC)c1 (stereo not given)	-15.2% (inactive)
COc1ccc(C(=O)NCC[N+](C)(C)C)cc1	22.2% (inactive)
Cn1c(=N)n(CC(O)c2cccs2)c2ccccc21 (stereo not given)	0% (inactive)
O=C(OCc1cn([C@@H]2C[C@H](c3ccc(Cl)cc3)N(Cc3cccs3)C[C@H]2O)nn1)c1ccccc1	10.7% (inactive)
COc1ccc(OC)c(C(=O)c2coc3ccc(OC)cc23)c1	5.54% (inactive)
COc1ccc(C(=O)NCC(c2ccco2)N2CCc3ccccc32)cc1OC (stereo not given)	-0.703% (inactive)
CO[C@@H]1CN(C)C(=O)c2cc(NC(=O)C3CC3)ccc2OC[C@H](C)N(C(=O)CN2CCOCC2)C[C@@H]1C	11% (inactive)
O=C(CCc1nc2ccccc2c(=O)[nH]1)OCC(=O)c1cccc(Cl)c1	0% (inactive)
O=C(NCCN1CCN(C(=O)c2cccc([N+](=O)[O-])c2)CC1)C(=O)NCc1ccc(Cl)cc1	-11.8% (inactive)
COc1ccc(C2(C)ON(c3ccccc3C(F)(F)F)C2=O)cc1 (stereo not given)	-62.1% (active)
COc1ccc(N)c(C)c1	-25.8% (inactive)
Cc1nn(C)c(C)c1NS(=O)(=O)c1ccc(OC(F)(F)F)cc1	63% (inactive)
COc1cccc(-n2cc3c(c2-c2ccccc2)c(=O)n(C)c(=O)n3C)c1	18.5% (inactive)
CCOC(=O)c1ccc(NC(=O)c2nc[nH]c2C(=O)NCc2ccccc2)cc1	7.09% (inactive)
Cc1cccc(CN2CCN(C3CN(Cc4cn(Cc5ccccc5F)nn4)S(=O)(=O)C3)CC2)c1 (stereo not given)	4.26% (inactive)
O=C(Cc1ccc(Br)cc1)N1CCN(c2ccccn2)CC1	8.64% (inactive)
COc1ccc(-c2cc(C(=O)N(C)CC(=O)Nc3ccccc3Cl)c3ccccc3n2)cc1OC	-52.1% (active)
CCOC(=O)[C@]12CCC=C1N(CCC1=CCCCC1)C(=O)[C@H](CC(=O)NCc1ccc(C)o1)C2	13.9% (inactive)
Cc1cccc(-n2ncc(Cl)c(Cl)c2=O)c1	-100% (active)
C[C@H]1CN([C@@H](C)CO)C(=O)CCCn2nncc2CO[C@@H]1CN(C)Cc1ccc(Oc2ccccc2)cc1	8.16% (inactive)
COc1cccc(-c2noc(C3CCCN(C(=O)c4ccc(F)cc4)C3)n2)c1 (stereo not given)	-17.2% (inactive)
Cc1ccc(S(=O)(=O)CC(=O)NC(C)c2ccccc2)cc1 (stereo not given)	0.147% (inactive)

SMILES	activity change
N#Cc1ccc(OCC(=O)NC(=O)NC2CCS(=O)(=O)C2)cc1 (stereo not given)	-12.4% (inactive)
CCOC(=O)C(=CNc1cccc(C)n1)C(=O)OCC	16.2% (inactive)
CCOC(=O)c1c(Cc2ccc(Cl)cc2)c[nH]c1C	-74.6% (active)
CC1(C(=O)Nc2ccccc2Br)CCN1C(=O)CC1CC1 (stereo not given)	13.2% (inactive)
CCC(C)CN1C(=O)CSCC1(C)C(=O)NCc1ccccc1 (stereo not given)	-5.63% (inactive)
CCCOc1ccc(C(=O)C(CCC(CNCC)C(=O)c2ccc(OCCC)cc2)CNCC)cc1 (stereo not given)	-94% (active)
O=C(Nc1ccc(N2CCOCC2)cc1)c1cccc2c(-c3ccc(F)c(F)c3)coc12	-5% (inactive)
Nc1nc(NCc2ccccc2)n(-c2ccccc2)n1	4.19% (inactive)
CCC(C)N(C(=O)CSc1ncnc2c1cnn2-c1ccccc1)C1CCS(=O)(=O)C1 (stereo not given)	-9.61% (inactive)
NS(=O)(=O)c1ccc(CNC(=O)c2cc(S(=O)(=O)N3CCOCC3)ccc2N2CCCC2)cc1	-15.8% (inactive)
CC1(C(=O)Nc2ccc3c(c2)OCCO3)CSCC(=O)N1CCOc1ccccc1 (stereo not given)	-3.47% (inactive)
C1=C(CCNc2ncnc3c2cnn3-c2ccccc2)CCCC1	-3.14% (inactive)
COc1ccc(Cc2nnc(N/N=C/c3ccccc3O)[nH]c2=O)cc1OC	-100% (active)
COc1ccc(NC(=O)CSc2nc(C)cs2)cc1	15.6% (inactive)
Cc1ccc(CC2(C)C(=O)Nc3ccc(OC(F)(F)F)cc32)cc1 (stereo not given)	-8.4% (inactive)
O=C(O)c1ccc(NC(=O)c2cn(-c3ccccc3)nc2-c2ccc(Cl)cc2)cc1	-53.3% (active)
COc1ccc(CCNc2nc3ccc(C)cc3n3cnnc23)cc1OC	13.3% (inactive)
Cc1ccc(NC(=O)Cn2c(C)csc2=O)cc1	-15.7% (inactive)
CC(=O)c1ccc(Oc2cc(C)nc(-n3nc(C)cc3C)n2)cc1	46.7% (inactive)
